# Screening data from PubChem.
# Integrin act MD – integrin-mediated muscular dystrophy alleviation activation; alpha7betagal myoblasts, beta-gal FDG fluorescence, 48 h; Potency, µM (doses to about 38.3 µM), for the others: at the top dose activation, hits mostly activators; 350,000 tested, 0.064% active; AID 624291;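 also: potency is read from the fitted curve at half-maximal effect; 100% = response of the positive control SU9516; nearly all actives have a fitted effect of over 60% in size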
#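 Alpha7betagal+/- myoblasts (passage 13) were plated 16-24 hr, then exposed to compounds (1:260 dilution of DMSO stock) for 48 hours at 37C. After MPER lysis, β-galactosidase reporter activity was read as FDG fluorescence (ex 480/em 540) after 30 minutes.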
# Anesthetic bind – binds horse apoferritin like a general anesthetic. Potency, µM (titrated, usually from 77.5 µM), without a hit: at the highest dose activity change, negative = displacement, usual class: inhibitors. P02791. apoferritin/1-aminoanthracene competitive binding, fluorescence. AID 485281. 350,000 tested, 0.074% active; also: potency is read from the fitted curve at half-maximal effect; % is scaled to controls: 0 for no effect and ±100 for the full control effect; nearly all actives have a fitted effect of over 20% in size
#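 Steps: apoferritin (10 uM) was premixed with half-saturated 1-AMA in PBS, compounds were pin-transferred, plates stood 10 min at room temperature, fluorescence was read at 380/535 nm, and curves were fitted with a Hill equation.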
# Glioma ERSR ind – inducers of ER stress response in human glioma cells; U87-MG GRP78 promoter luciferase reporter, 16 h; AID 602332; Potency, µM, for inactives: top-dose activation, usual class: activators; 420,000 tested, 0.02% active; also: potency is read from the fitted curve at half-maximal effect; series mostly up to about 76 µM; % of control where 0% means no effect; nearly all actives have a fitted effect of over 35% in size
#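 Stably transfected U87-MG glioma cells carrying a GRP78-based luciferase sensor; 16 h compound incubation. Luminescence end-point read 10 min after Bright-Glo addition at room temperature.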
# ClpP mod – qHTS Assay for Activators of ClpP; ATP-dependent Clp protease proteolytic subunit (Bacillus subtilis (strain 168)), P80244; purified B. subtilis ClpP, FRET peptide cleavage, 20 min; Potency, µM (titrated, usually from 57.5 µM), without a hit: top-dose activity change, negative = active; 340,000 tested, 1.9% active; active = well fitted falling curve with a large enough effect; inconclusive = small, poorly fitted or top-dose-only effect; inactive = no such curve, though single readings can be large or run the other way; also: potency is read from the fitted curve at half-maximal effect; the source files actives as falling curves though it sought activators and does not explain the sign; nearly all actives have a fitted effect of over 65% in size
#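 FRET quenching reversal measured ClpP activation: 10 microg/mL B. subtilis ClpP at pH 8 with the FRET-FV decapeptide, read at 430 nm after 320 nm excitation. The 20-min minus 0-min signal was scaled between DMSO/no-enzyme wells and ADEP (5.8 microM final).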
# CBFb-RUNX1 inh – inhibitors of human CBF-beta and RUNX1 interaction. Q01196+Q13951. AlphaScreen CBFb-His/RUNX1-biotin binding, biochemical. Potency, µM (top dose mostly 59.8 µM), inactives show at the top dose activity, negative = inhibition, usual class: inhibitors. 230,000 tested, under 10 active. AID 1477; also: % of control where 0% means no effect
#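 Room-temperature protein-protein interaction test with 30 nM each of His-tagged CBF-beta and biotinylated RUNX1, 15 min with compound, then 90 min with nickel plus streptavidin beads. Signal read in AlphaScreen mode.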
# N370S GC mod – inhibits or activates N370S mutant glucocerebrosidase | P04062 | N370S GC spleen homogenate, 4MU-glucoside fluorescence | Potency, µM (top dose mostly 59.4 µM), without a hit: at the highest dose activity change, negative = inhibition, usual class: inhibitors | 330,000 tested, 0.092% active | AID 2101;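 also: potency is read from the fitted curve at half-maximal effect; 0% = full enzyme activity and -100% = no enzyme basal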
# * = called active by the depositor; ? = inconclusive; . = not tested or not shown; ! = not active in a repeat; [ ] = dose if it differs, or a comment. The sample as a whole holds a higher share of hits than the screen did. Unless noted, calls follow the shape of the dose curve; as a rule, active = well fitted curve in the direction sought with a large enough effect; inconclusive = small, poorly fitted or top-dose-only effect, or another doubt; inactive = no such curve, though single readings can be large; an effect the other way counts as inactive or inconclusive.
SMILES,Integrin act MD,Anesthetic bind,Glioma ERSR ind,ClpP mod,CBFb-RUNX1 inh,N370S GC mod
Cc1ccc(C)c(N2CCN(C(=O)Cn3c(-c4cccs4)cc4ccccc43)CC2)c1,.,-2%,1%,16µM*,.,.
c1cncc(OC2CCN(Cc3ccc4c(c3)CN(Cc3ccc5c(c3)OCO5)CCO4)CC2)c1,.,.,-4%,.,.,.
CCOc1ccc(-n2nc(CO)c(C(=O)NCc3cccs3)n2)cc1,.,-9%,-1%,7.9µM*,.,.
COc1cc2c(cc1NC(=O)COc1ccccc1OC)oc1ccccc12,-15%[7.66 µM],-4%,-2%,25µM*,5%,18%
c1ccc(CCNc2nc3ccccc3s2)cc1,3%,13µM*,9%,-1%,3%,4%
O=C(Cn1c2ccccc2c(=O)c2ccccc21)Nc1ccccc1F,-34%,55%,-2%,13µM*,0%,1%
Cc1ccccc1NCc1ccccc1O,-13%,18µM*,-1%,-3%,-12%,?
COc1cc(-c2nc(-c3ccc4c(c3)-c3ccccc3S4(=O)=O)c(-c3ccccc3)[nH]2)cc(OC)c1OC,25%,89%,0%,-8%,-5%,0%
Cc1ccc2cccc(NC3OC(=O)c4ccccc43)c2n1 (stereo not drawn),-6%,-7%,-3%,0%,5%,5%
Cc1noc2ncnc(Nc3ccc(F)cc3)c12,.,5%,-3%,-4%,.,.
CC[N+]1(CC(=O)c2ccc(OC)cc2)CCCCC1,.,.,-2%,1%,.,.
COc1ccc(OC)c(-c2cc(C(=O)Nc3c(C)nn(Cc4ccc(Cl)cc4)c3C)no2)c1,-12%[7.66 µM],-12%,-4%,35µM*,-2%,-9%
CCOc1ccc(CNC(=O)c2cnc3sc(N4CCOCC4)nn3c2=O)cc1,.,-9%,-2%,13%,.,.
CCC(=O)Nc1c(-c2ccc(OC)cc2)c(=O)c2ccccc2n1C,-22%,3%,-3%,35µM*,1%,0%
Cc1ccc2nc(SCC(=O)Nc3ccc(F)cc3)nc(=O)n2c1,-2%,.,0%,-1%,.,-3%
COc1cc(OC)c(C2C3=C(CCCC3=O)Nc3nc4ccccc4n32)cc1OC (stereo not drawn),-14%,-1%,-1%,25µM*,9%,13%
COCC(=O)Nc1cc(C(=O)N2CCCCC2c2nccn2C)cc2nc(-c3ccccc3)n(C)c12 (stereo not drawn),.,.,-1%,.,.,.
O=C(/C=C/c1ccc(O)cc1)c1ccc(O)cc1O,.,-1%[15.3 µM],?,1%,-12%,1.8µM*!
Nc1ccc(C(=O)OCc2nc3ccccc3[nH]2)cc1,8%,-10%,-1%,0%,-7%,3%
CCCCCNC(=O)CCCCn1c(=O)[nH]c2cc(OCC)c(OCC)cc2c1=O,-17%,-15%,-3%,?,5%,5%
OC[C@H]1O[C@H](OC/C=C/c2ccccc2)[C@H](O)[C@@H](O)[C@@H]1O,.,.,-4%,.,.,.
CCOc1ccc(-c2cc(C(=O)N3CCC(C)CC3)c3ccccc3n2)cc1,-2%,.,2%,32µM*,.,.
N#CC1=C(N)Oc2n[nH]c(-c3cccs3)c2C1c1ccoc1 (stereo not drawn),-12%,-12%,-5%,28µM*,-1%,0%
Cc1ccc2c(c1)CN(CCC(=O)NCc1cc(C)n(C)n1)CC(C)O2 (stereo not drawn),.,.,-5%,.,.,.
O=c1c2c(nc3cc(-c4ccc(F)cc4)[nH]n13)CCC2,-11%,34%,0%,6.3µM*,-4%,4%
SMILES,Integrin act MD,Anesthetic bind,Glioma ERSR ind,ClpP mod,CBFb-RUNX1 inh,N370S GC mod
CC(C)Cn1c(N)c(S(=O)(=O)c2cccs2)c2nc3ccccc3nc21,25%,-10%,-5%,?,5%,?
Cc1ccc2oc(-c3ccc(NC(=O)COc4ccccc4)cc3O)nc2c1,.,.,-2%,4%,.,.
Cc1ccc(NC(=O)C(C)c2ccc(-c3ccccc3)c(F)c2)cc1 (stereo not drawn),-35%,-17%,0%,35µM*,19%,9%
CCN(CC)S(=O)(=O)c1ccc(C)c(NC(=S)NNC(=O)C2CC2)c1,9%,-2%,-5%,25µM*,?,1%
CCC(C)(C)n1nnnc1CN(Cc1ccco1)Cc1cc2cc3c(cc2[nH]c1=O)OCO3,-3%,5%,-2%,32µM*,-9%,5%
C=CCn1c(COc2ccccc2)nc2ccccc21,?,71µM*,4%,.,.,-1%
CCCCC(=O)NC(Nc1cc(C)ccn1)(C(=O)OCC)C(F)(F)F (stereo not drawn),21%,-13%,-2%,25µM*,4%,-13%
CSc1ccc(-c2ccc3c(c2)CC(CNC(=O)Cn2nc(C)nc2C)O3)cc1 (stereo not drawn),.,.,-3%,.,.,.
CC(C)C(=O)Nc1ccc2oc(-c3cc(F)c(F)cc3Cl)nc2c1,-2%[7.66 µM],3%,-2%,-108%,8%,18%
COc1cc(-c2nc3ccccn3c2NCC2CCCO2)ccc1O (stereo not drawn),-4%,119%,1%,25µM*,-1%,-11%
COC(=O)c1ccccc1NC(=O)NC1CC1,-11%,-8%,-3%,-6%,10%,3%
CN1CCN(c2cc(-c3ccccc3)nc3cc(-c4ccc(F)cc4)nn23)CC1,-13%,-4%,-6%,22µM*,15%,?
C=CCn1c(=N)c(C(=O)NCCCOC)cc2c(=O)n3ccccc3nc21,17%,969%,-4%,6.3µM*,0%,10%
CCCSCCCNC(=O)Cn1c(=O)c2cccn2c2ccccc21,-5%,-10%,-5%,-6%,.,3%
CC1CCCCC12NC(=O)N(CC(=O)OCc1cccc(F)c1)C2=O (stereo not drawn),10µM*,.,-1%,-1%,.,.
CC1=C(C(=O)OC2CCCCC2)C(c2ccco2)C2=C(CC(C)(C)CC2=O)N1 (stereo not drawn),-2%,-9%,-4%,32µM*,-2%,?
Cc1cc(=O)n2c3ccccc3n(CC(O)CN3CCCCC3)c2c1C#N (stereo not drawn),0%,-9%,-5%,28µM*,2%,-2%
CC(=O)Nc1ccc(/C=C/c2ccccn2)cc1,.,.,-1%,-12%,.,.
COc1ccc2oc(C(=O)OCC(=O)N3CCCCC3C)c(C)c2c1 (stereo not drawn),17%,.,11%,8.9µM*,.,.
CCn1cnc2cc(NCc3cccc(OC)c3O)ccc21,3%,-12%,5%,32µM*,0%,17%
Nc1ccccc1C(=O)NCc1ccccc1,-25%,?,-2%,28µM*,1%,5%
Cc1ccc(-c2nc3cccnc3o2)cc1NC(=O)COc1ccc(Cl)cc1C,0%,2%,-1%,?,-10%,3%
CC(C)(C)c1ccc(S(=O)(=O)N[C@H]2CC[C@@H](n3cc(C(=O)N4CCCC4)nn3)CC2)cc1,.,.,-2%,.,.,.
Clc1cccc[n+]1CCc1ccccc1,.,.,-3%,-10%,.,.
